Compounds with a hit are over-represented: about 21% of the library has one in this group of screens.
DRD3 agonist: activates the human D3 dopamine receptor | max activation, % | actives 0.58% (n = 410,000) | AID 652048 | D3R DiscoveRx beta-arrestin cells, luminescence, 90 min; in the data active = max activation above about 30%; also: 0% is about no effect
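Cells at 1500/well, incubated overnight, then treated with pinned compounds (dopamine as control) for 90 min at 37 degrees C. DiscoveRx reagent added for 30 - 60 minutes at room temperature; luminescence read.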
DRD3 antagonist: D3 dopamine receptor (human) antagonism. P35462. D3R cells, DiscoveRx beta-arrestin luminescence, antagonist mode; hits give low values. max response, negative = inhibition, %. actives 2.5% (n = 360,000). AID 652054; in the data active = max response below about -50%; inconclusive = no clear call, values can overlap the other calls; also: % is scaled to controls: 0 for no effect and ±100 for the full control effect
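Cells plated overnight at 1500 cells/well, then exposed to library compounds with dopamine controls for 90 minutes at 37 degrees C. DiscoveRx reagent added for 30–60 minutes at room temperature; luminescence read, quantitative HTS format.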
ClpP mod: qHTS Assay for Activators of ClpP; ATP-dependent Clp protease proteolytic subunit (Bacillus subtilis (strain 168)), P80244; purified B. subtilis ClpP, FRET peptide cleavage, 20 min; Potency, µM (titrated, usually from 57.5 µM), for the others: at the highest dose activity change, negative = active; actives 1.9% (n = 340,000); AID 651965, 2013; active = well fitted falling curve with a large enough effect; inconclusive = small, poorly fitted or top-dose-only effect; inactive = no such curve, though single readings can be large or run the other way; also: potency is read from the fitted curve at half-maximal effect; the source files actives as falling curves though it sought activators and does not explain the sign; nearly all actives have a fitted effect of over 65% in size
Target sequence (P80244 whole entry, looked up): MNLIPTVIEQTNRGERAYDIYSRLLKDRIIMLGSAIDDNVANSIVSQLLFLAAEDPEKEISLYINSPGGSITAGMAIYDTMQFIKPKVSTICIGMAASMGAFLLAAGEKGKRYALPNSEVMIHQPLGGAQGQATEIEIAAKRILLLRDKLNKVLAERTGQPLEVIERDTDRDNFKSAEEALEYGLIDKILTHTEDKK
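ClpP 10 microg/mL final, pH 8 Tris/KCl buffer with BSA, glycerol, Tween-20; compound pinned in; FRET-FV substrate; RT 20 min; Ex320/Em430; ΔFRET vs ADEP 5.8 microM, DMSO, no enzyme.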
IL1B secr inh: inflammasome signaling inhibition, IL-1 beta readout; THP-1 LPS/ATP IL-1B secretion, AlphaLISA, 16 h; hits give low values; activity change, % at 57.5 µM; actives 4.7% (n = 360,000); in the data active = activity change below about -50%; inconclusive = mostly about -30% to -49%; also: % is scaled to controls: 0 for no effect and ±100 for the full control effect
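THP-1 cells pretreated 1 hr with compounds (up to 57.5 uM final), then stimulated with LPS (250 ng/mL final) plus ATP (1.25 mM final); secreted IL-1B measured by AlphaLISA after 16 hr, decreased signal indicating inhibition.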
DT40 TDP1 no CPT: qHTS for Inhibitors of human tyrosyl-DNA phosphodiesterase 1 (TDP1): qHTS in cells in absence of CPT; DT40 Tdp1-/- hTDP1 cells, no CPT, ATP luminescence, 48 h; Potency, µM (titrated, usually from 46.2 µM), for inactives: top-dose activity change, negative = growth inhibition, most hits filed as inhibitors; actives 15% (n = 420,000); AID 686978, 2013; also: potency is read from the fitted curve at half-maximal effect; % is scaled to controls: 0 for no effect and ±100 for the full control effect; nearly all actives have a fitted effect of over 55% in size
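Chicken DT40 Tdp1-/- cells stably complemented with human TDP1 were seeded at 400 cells/well with DMSO in place of 20 nM camptothecin. After compound pinning, cells grew at least 48 hr at 37 °C; viability read by CellTiter-Glo luminescence.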
DT40 TDP1 CPT: growth inhibition of DT40 Tdp1-/-;hTDP1 cells with camptothecin (screen for TDP1 inhibitors); chicken DT40 Tdp1-/-;hTDP1 cells + 20 nM CPT, ATP luminescence, 48 h; Potency, µM (series often up to 46.2 µM), inactives show top-dose activity change, negative = growth inhibition, actives largely listed as inhibitors; actives 12% (n = 420,000); also: potency is read from the fitted curve at half-maximal effect; % is scaled to controls: 0 for no effect and ±100 for the full control effect; nearly all actives have a fitted effect of over 55% in size
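Cell growth measured by CellTiter-Glo luminescence after a minimum 48 h, 37 C compound exposure with 20 nM CPT in Tdp1-knockout DT40 cells stably expressing hTDP1, seeded 400/well; qHTS titration format.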
* = called active by the depositor. Unless noted, calls follow the shape of the dose curve; as a rule, active = well fitted inhibition curve with a large enough effect; inconclusive = small, poorly fitted or top-dose-only effect; inactive = flat fitted curve, though single readings scatter.

How did Cc1sc(NC(=O)C2CCCCC2C(=O)O)c(C(N)=O)c1-c1ccc(C(C)(C)C)cc1 (configuration not stated) do in these assays?
DRD3 agonist: 4.3; DRD3 antagonist: 0.0; ClpP mod: -5.2%; IL1B secr inh: 14.7; DT40 TDP1 no CPT: -27.2%; DT40 TDP1 CPT: -9.1%

How did COc1cccc(-c2cc(C(F)(F)F)n3nc(C(=O)N4CCCCC4c4cccnc4)cc3n2)c1 (configuration not stated) do in these assays?
DRD3 agonist: 20.6; DRD3 antagonist: 16.1; IL1B secr inh: -71.8*; DT40 TDP1 no CPT: 16.4µM*; DT40 TDP1 CPT: 16.4µM*

Results for COc1ccc(NC(=O)c2cc(S(=O)(=O)N3CCCC(C)C3)cn2C)c(OC)c1 (configuration not stated) ?
DRD3 agonist: 4.7; ClpP mod: -2.4%; DT40 TDP1 no CPT: 0.1%; DT40 TDP1 CPT: -5.6%

Results for COc1cccc(NC(=O)CSc2c(C)cnc3c2c(=O)n(C)c(=O)n3C)c1 ?
DRD3 agonist: -2.1; ClpP mod: -1.1%; DT40 TDP1 no CPT: inconclusive; DT40 TDP1 CPT: inconclusive

Results for O=C(c1ccc(F)cc1)N1CCN(c2ccc([N+](=O)[O-])c(N3CCCCC3)c2)CC1 ?
DRD3 agonist: -4.0; DRD3 antagonist: -27.1; ClpP mod: 0.0%; IL1B secr inh: -23.3; DT40 TDP1 no CPT: 23.1µM*; DT40 TDP1 CPT: inconclusive

Results for Cc1ccc(C(=O)C2CCN(CC(=O)Nc3ccccc3C)CC2)cc1 ?
DRD3 agonist: -15.5; DRD3 antagonist: inconclusive; IL1B secr inh: -15.8; DT40 TDP1 no CPT: inconclusive; DT40 TDP1 CPT: inconclusive

What do the screens show for `CCOc1ccccc1CNC(=O)Cn1nc(C)c2nn(-c3ccc(Cl)cc3)c(C)c2c1=O`?
DRD3 agonist: 4.2; ClpP mod: 6.3%; DT40 TDP1 no CPT: 18.4µM*; DT40 TDP1 CPT: inconclusive

What do the screens show for `COCCSc1ccccc1C(=O)N1CCC(Cc2ccccc2)CC1`?
DRD3 agonist: -4.0; DRD3 antagonist: -12.1; ClpP mod: 1.1%; IL1B secr inh: -53.8*; DT40 TDP1 no CPT: -27.3%; DT40 TDP1 CPT: inconclusive

What do the screens show for `CCC1(C)Cc2c(sc3nc(SC)n(-c4ccc(C)cc4)c(=O)c23)CO1` (configuration not stated)?
DRD3 agonist: -9.6; ClpP mod: -3.9%; DT40 TDP1 no CPT: 14.6µM*; DT40 TDP1 CPT: inconclusive

How did COc1ccc2[nH]c3c(c2c1)CCN1C(=O)C(CC(=O)NCCCn2ccnc2)C[C@H](C(=O)N2CCCCC2)[C@@]31CCc1ccccc1 (some centres not stated) do in these assays?
DRD3 agonist: -5.1; DRD3 antagonist: -6.0; ClpP mod: -2.9%; IL1B secr inh: -5.9; DT40 TDP1 no CPT: inconclusive; DT40 TDP1 CPT: inconclusive

What do the screens show for `Cc1ccc(NC(=O)c2ccc(NCCCN3CCC(C)CC3)c([N+](=O)[O-])c2)c(C)c1`?
DRD3 agonist: -16.0; DRD3 antagonist: -7.8; ClpP mod: -1.1%; IL1B secr inh: inconclusive; DT40 TDP1 no CPT: 16.4µM*; DT40 TDP1 CPT: inconclusive

What do the screens show for `CCN(CC)c1nc(NN)nc(Nc2ccc(C)c(Cl)c2)n1`?
DRD3 agonist: -2.6; DRD3 antagonist: -79.4*; ClpP mod: 1.1%; IL1B secr inh: -76.1*; DT40 TDP1 no CPT: inconclusive; DT40 TDP1 CPT: inconclusive

Results for COc1cccc(-c2cc(C(=O)Nc3ccc([N+](=O)[O-])cn3)c3ccccc3n2)c1 ?
DRD3 agonist: -1.7; DRD3 antagonist: 6.8; ClpP mod: 0.6%; IL1B secr inh: -5.4; DT40 TDP1 no CPT: 11.6µM*; DT40 TDP1 CPT: inconclusive

Results for COc1ccc(NS(=O)(=O)c2ccc(C(=O)N(C)Cc3ccc(C)o3)cc2)cc1 ?
DRD3 agonist: 11.1; DRD3 antagonist: 7.5; ClpP mod: 0.5%; IL1B secr inh: -10.7; DT40 TDP1 no CPT: 14.6µM*; DT40 TDP1 CPT: 13µM*
